Test results as given in PubChem BioAssay (NCI).
About 79,000 compounds went through this panel and 15% of them were active in at least one assay; those are over-represented in the sample as a whole. A number with no mark means an inactive call. Active and inactive are the calls of the source. Cut-off read from the data, not from the text of the source: active = growth inhibition above about 70%; inactive = the rest.

How the values were obtained:
[1] = NCI Yeast Anticancer Drug Screen. Data for the rad50 strain (AID 155);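 note: 0% = growth of vehicle-only cultures of the same strain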; settings: S. cerevisiae rad50 strain growth inhibition, active compounds read high
In short: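 Growth of the mutant yeast was measured after compound exposure and referenced to vehicle-treated cultures.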

[2] = NCI Yeast Anticancer Drug Screen. Data for the mec2-1 strain (AID 157); settings: S. cerevisiae mec2-1 strain, active compounds read high
In short: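 Each compound was tested on mec2-1 yeast, a strain altered in DNA damage repair or cell cycle control. Growth inhibition is reported relative to vehicle.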

[3] = NCI Yeast Anticancer Drug Screen. Data for the sgs1 mgt1 strain (AID 161);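 note: 0% = growth of cultures given vehicle only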; settings: S. cerevisiae sgs1 mgt1 strain, active compounds read high
In short: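 Test agents were incubated with a DNA-repair-mutant yeast strain. Growth was then read and compared against vehicle-treated controls.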

[4] = NCI Yeast Anticancer Drug Screen. Data for the cln2 rad14 strain (AID 165);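 note: 0% = growth equal to vehicle treated cultures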; settings: S. cerevisiae cln2 rad14 strain, active compounds read high
In short: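 Test compounds were added to cln2 rad14 yeast cultures; inhibition of growth was then determined by comparison with vehicle treatment.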

[5] = NCI Yeast Anticancer Drug Screen. Data for the bub3 strain (AID 167); settings: S. cerevisiae bub3 mutant strain, active compounds read high
In short: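 Whole-cell yeast assay. The mutant strain was incubated with compounds, and growth inhibition was determined by comparison with vehicle-treated cells.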

[6] = NCI Yeast Anticancer Drug Screen. Data for the mlh1 rad18 strain (AID 175); settings: S. cerevisiae mlh1 rad18 strain growth inhibition, active compounds read high
In short: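 Inhibition values reflect reduced growth of mutant yeast versus vehicle-treated controls following compound exposure; the mutations affect DNA damage repair.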

[7] = at 5.0 µM (retest, dose inferred, filed as 0.5)
[8] = at 50.0 µM (retest, dose inferred, filed as 5.0)

SMILES | growth inhibition [1, 7] | growth inhibition [1, 8] | growth inhibition ([1]; at 50.0 µM) | growth inhibition [2, 7] | growth inhibition [2, 8] | growth inhibition ([2]; at 50.0 µM) | growth inhibition [3, 7] | growth inhibition [3, 8] | growth inhibition ([3]; at 50.0 µM) | growth inhibition [4, 7] [%] | growth inhibition [4, 8] | growth inhibition ([4]; at 50.0 µM) | growth inhibition [5, 7] | growth inhibition [5, 8] | growth inhibition ([5]; at 50.0 µM) | growth inhibition [6, 7] | growth inhibition [6, 8] | growth inhibition ([6]; at 50.0 µM)
C=Cc1cc(=O)oc2cc(OC)ccc12 | 20% | 98% (active) | 71.4% (active) | 22% | 99% (active) | 86.2% (active) | 22% | 98% (active) | 61.2% | 14 | 99% (active) | 72.2% (active) | 14% | 98% (active) | 93.2% (active) | 30% | 98% (active) | 93.8% (active)
CCOc1ccc(N=Nc2ccccc2)cc1 | -11% | -58% | 1.8% | -25% | -35% | 37.1% | -8% | -39% | -19.8% | 0 | -27% | 38% | -13% | -39% | -12.6% | -9% | -49% | -11.9%
O=C1c2ccccc2C(=O)c2c1ccc(O)c2O | 79% (active) | 96% (active) | 83.3% (active) | 75% (active) | 94% (active) | 75.8% (active) | 91% (active) | 94% (active) | 81.5% (active) | 23 | 63% | 65.7% | 80% (active) | 93% (active) | 77.9% (active) | 90% (active) | 96% (active) | 79% (active)
CCC(C)OC(=O)c1cccc(C)c1 (stereo not given) | 0% | 17% | 94.3% (active) | -2% | 5% | -6.8% | 1% | 7% | -5.05% | 1 | 6% | 38.5% | 2% | 23% | 6.95% | -3% | 12% | 2%
Cc1cccc2c1Oc1cc(Cl)ccc1C2NC(=O)CCN1CCN(CCO)CC1 (stereo not given) | 0% | 29% | 38% | -11% | -13% | -0.05% | -3% | 6% | 38.1% | 11 | 26% | 25.6% | -8% | 11% | 39.4% | 3% | 29% | 70.3% (active)
C/C(=N\OC(=O)c1ccccc1)[N+](=O)[O-] | -50% | 98% (active) | 88.1% (active) | -6% | 100% (active) | 77.8% (active) | -11% | 99% (active) | 72% (active) | -27 | 99% (active) | 81.8% (active) | -61% | 85% (active) | 56.9% | -54% | 98% (active) | 65.4%
N#CC(c1ccc(Cl)cc1)c1ccc([N+](=O)[O-])cc1 (stereo not given) | -12% | 52% | 40.9% | -16% | 37% | 20.5% | 2% | 84% (active) | 60.9% | -4 | 53% | 3.95% | 2% | 86% (active) | 64.3% | -5% | 88% (active) | 45.5%
Cc1cc(N)c(C)c2c1[nH]c1ccc(Br)cc12 | 1% | 96% (active) | 54.1% | -3% | 89% (active) | 42.1% | -6% | 98% (active) | 77.2% (active) | -4 | 58% | 17.7% | -3% | 95% (active) | 87.2% (active) | 3% | 98% (active) | 38.5%
CN(C)C(=S)/N=c1\ssc(=S)n1C | 2% | 0% | 86.7% (active) | 2% | 4% | 27.4% | 2% | -1% | 90.7% (active) | 1 | 4% | 72.1% (active) | -1% | -1% | 87.8% (active) | 0% | 6% | 84.8% (active)
C[C@]12CC[C@H](O)CC1=CC[C@@H]1C2CC[C@]2(C)NC(=O)CCC12 (stereo not given in full) | -4% | 0% | 46.9% | 1% | 4% | 40.8% | -2% | 16% | 82.8% (active) | 1 | 0% | 53% | 3% | 4% | 39.3% | -3% | 1% | 76% (active)
